The values below come from PubChem BioAssay (NCATS).

Where “and” joins values, the source holds several entries; their conditions need not be identical. Equal values may be shown once. Inconclusive results are not listed. Calls of active or inactive are those of the source. Unless noted, calls follow the shape of the dose curve; as a rule, active = well fitted curve in the direction sought with a large enough effect; inconclusive = small, poorly fitted or top-dose-only effect, or another doubt; inactive = no such curve, though single readings can be large; an effect the other way counts as inactive or inconclusive.

Assay [1] deals with Thioredoxin reductase 1, cytoplasmic (Rattus norvegicus) (UniProt O89049). As to the kind of experiment: qHTS Assay for Inhibitors of Mammalian Selenoprotein Thioredoxin Reductase 1 (TrxR1) (AID 488773).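 Also: drop in NADPH fluorescence over an 8 min run after selenite addition; series mostly up to about 57 µM; % is scaled to controls: 0 for no effect and ±100 for the full control effect; nearly all actives have a fitted effect of over 40% in size.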 The conditions noted are these: Potency: inhibition. In a few lines: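 Inhibition is scored from the loss of NADPH fluorescence between first and last reads of an 8-min kinetic run. Selenite (400 uM) was the substrate, added after 15 min compound preincubation at room temperature.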
In general terms: In qHTS, concentration-response curves come from the screen itself.

The target of assay [2] is Flap endonuclease 1 (Homo sapiens) (UniProt P39748). Kind of assay: qHTS Validation Assay for the Inhibitors of Human Flap endonuclease 1 (FEN1) (AID 488816). Also: potency is read from the fitted curve at half-maximal effect. In a few lines: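 Steps: add FEN1 (10 nM reagent) or buffer only; pin compounds; hold 15 min at room temperature; start with substrate, 50 nM final; read at 0 and 15 min; correct, normalize and fit a four-parameter Hill curve.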

For assay [3], the target named is M-phase phosphoprotein 8 (Homo sapiens) (UniProt Q99549). Kind of assay: qHTS Validation Assay for Inhibitors for MPP8 Chromodomain Interactions with Methylated Histone Tails (AID 488949). Also: nearly all actives have a fitted effect of over 55% in size. Also: potency is read from the fitted curve at half-maximal effect. The gist of the method: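 50 nM MPP8 + 50 nM b-H3K9me3 peptide, PBS pH 7.4/0.01% Tween-20, 30 min RT; + cpd 30 min RT; + AlphaScreen donor/Ni-chelate acceptor beads 10 ug/mL final, 30 min dark; luminescence read.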

For assay [4], the target named is Chromobox protein homolog 1 (Homo sapiens) (UniProt P83916). Kind of assay: qHTS Validation Assay for Inhibitors of HP1-beta Chromodomain Interactions with Methylated Histone Tails (AID 488953). Also: nearly all actives have a fitted effect of over 50% in size. Also: potency is read from the fitted curve at half-maximal effect. In a few lines: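 AlphaScreen proximity signal from streptavidin donor and nickel chelate acceptor beads (final 10 ug/mL) after 30 min dark incubation. Compounds had 30 min at room temperature with preformed complex of 50 nM HP1-beta and 50 nM b-H3(1-18)K9me3 in PBS pH 7.4 with 0.01% Tween-20.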

Assay [5] deals with Methanococcus maripaludis chaperonin (MmCpn) (UniProt Q6LX38). As to the kind of experiment: High-Throughput Screening for Modulators of Cytosolic Chaperonin Activity: MmCpn Primary Screen (AID 488978).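 Also: 50 nM MmCpn enzyme hydrolysing 30 µM ATP at 37 °C; 0% is about no effect.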 The gist of the method: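 Steps: chaperonin 50 nM final; add compound, 5 min RT; start with ATP, 30 uM final; hold 10 min at 37C; add ADP Transcreener HTRF reagent, 5 min; read ex 320, em 590 and 665 nm.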

The target in assay [6] is Transient receptor potential cation channel subfamily V member 1 (Homo sapiens) (UniProt Q8NER1). As to the kind of experiment: HTS Assay for Compounds that Act as Enhancers of the Vanilloid Receptor 1 (AID 488979). Also: 0% is about no effect. The gist of the method: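 TRPV1-expressing cells loaded with Fluo-8 calcium dye; compounds added and calcium influx read kinetically for 3 min (agonist phase), then capsaicin at EC20 added and read 2 min more for enhancement. Fluorescence ex 480/em 520 nm.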

Assay [7] deals with Thyrotropin receptor (Homo sapiens) (UniProt P16473). Kind of assay: qHTS Assay for Antagonists of the Thyroid Stimulating Hormone Receptor (AID 488980). Also: series mostly up to about 58 µM; 0% is about no effect. In a few lines:
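Readout is cAMP by HTRF competition between cellular cAMP and cAMP-d2 for a cryptate-labelled antibody. Antagonism was assessed in TSHR-transfected HEK293 cells stimulated with 4 nM TSH (EC80, final) in the presence of RO 20-1724.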

Assay [8] addresses D(1A) dopamine receptor (Homo sapiens) (UniProt P21728). Kind of assay: HTS Assay for Allosteric Agonists of the Human D1 Dopamine Receptor: Primary Screen for Agonists (AID 488981). Also: 0% is about no effect. In a few lines:
(§1)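 Tetracycline-induced HEK293 T-REx cells force-coupled to calcium signalling were incubated overnight at 30 C and dye-loaded at room temperature. Calcium flux over 180 s after compound addition flagged agonists; a further 180 s read after EC20 dopamine flagged potentiators.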

The target is the same in assay [9]. Kind of assay: HTS Assay for Allosteric Agonists of the Human D1 Dopamine Receptor: Primary Screen for Potentiators (AID 488982). Also: 0% is about no effect. In a few lines: as §1
For assay [10] the target is unchanged. As to the kind of experiment: HTS Assay for Allosteric Agonists of the Human D1 Dopamine Receptor: Primary Screen for Antagonists (AID 488983).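 Also: calcium flux response to an EC80 dopamine challenge measured with no-wash dye; % is scaled to controls: 0 for no effect and ±100 for the full control effect; nearly all actives have a fitted effect of over 65% in size.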 The gist of the method:
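Calcium-flux read-out in inducible HEK293 T-REx cells expressing D1, dye-loaded 30–90 min at room temperature. Kinetic reads: 180 s after compound (agonist phase), then 180 s after an EC80 dopamine challenge.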

Assay [11] in a line: Validation screen for small molecules that induce genotoxicity in human embryonic kidney (HEK293T) cells expressing luciferase-tagged ELG1 (AID 493106). Also: 0% is about no effect. In a few lines: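 ELG1-luciferase reporter readout (ONE-Glo, 30 min, room temperature) after 16 hr compound treatment at 37 °C of HEK293T cells at 2,000 per well. Rising luminescence flags genotoxic stress.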
Assay [12] deals with ATPase family AAA domain-containing protein 5 (Homo sapiens) (UniProt Q96QE3). Kind of assay: Validation screen for small molecules that inhibit ELG1-dependent DNA repair in human embryonic kidney (HEK293T) cells expressing luciferase-tagged ELG1 (AID 493107).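 Also: series mostly up to about 46 µM; % is scaled to controls: 0 for no effect and ±100 for the full control effect; inhibitors lower the ELG1-luciferase luminescence signal; nearly all actives have a fitted effect of over 70% in size.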 The gist of the method: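 Luciferase read-out, ONE-Glo, 30 min at room temperature, follows 16 h co-exposure at 37 C of compound and the DNA-damaging agent 5-fluorouridine. Cells: HEK293T with ELG1-luciferase fusion, 2,000 per well, DMSO as vehicle.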

Assay [13] deals with Thyrotropin-releasing hormone receptor (Homo sapiens) (UniProt P34981). Kind of assay: qHTS for Small Molecule Agonists and Allosteric Enhancers of Human TRH Receptor: Validation Screen for Agonists (AID 493127;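 active = calcium activation more than 3 SD above the typical response in the agonist read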;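 also: intracellular calcium rise by fluo-8 fluorescence before TRH EC20 addition; 0% is about no effect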). The conditions noted are these: TRH receptor agonist cell assay; at 2 µM; stronger effect = higher value. In a few lines:
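Compound-evoked intracellular calcium release in fluo-8-loaded TRHR cells, read kinetically on FDSS (Ex 480/Em 530, 1 s/cycle) after 23 nL pintool transfer. Agonist phase preceded 10 nM TRH EC20 addition.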

Assay [14] can be described thus: Nrf2 qHTS screen for inhibitors: Validation (AID 493153; active = well fitted inhibition curve with a large enough effect in the main read-out, with a control signal flat, not every such curve was filed as active). The conditions noted are these: Potency: luciferase luminescence; viability change: measured here: cytotoxicity max response. The gist of the method: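 Concentration-response on A549 ARE_Fluc reporter cells exposed 18-24 h at 37 C, 5% CO2. Cytotoxicity read first by CellTiter-Fluor fluorescence (Ex 405/Em 525), then Nrf2 inhibition by BugLite luminescence after 15 min.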

The nature of assay [15]: qHTS for Inhibitors of Cell Surface uPA Generation: Validation Assay (AID 493164).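 Also: RAW 264.7 macrophage cells exposed to compound for 18 h; 0% is about no effect.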 In a few lines: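 ATP-Lite luminescence read-out: ATP remains high when uPA activity-dependent LF translocation into the cytoplasm is blocked. RAW 264.7 cells, 18 h compound exposure at 37 C; 7-point titration, 2.45 nM to 38.3 uM final.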
The target in assay [16] is Galactokinase (Homo sapiens) (UniProt P51570). As to the kind of experiment: qHTS Validation Assay for Inhibitors of Human Galactokinase (GALK) (AID 493189). Also: 0% is about no effect. In a few lines: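 5 nM GALK / 100 uM galactose / 35 uM ATP, 20 mM HEPES pH8.0, 5 mM MgCl2, 60 mM NaCl, 1 mM DTT, 0.01% BSA (final). RT 1 h; Kinase-Glo Plus luminescence.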
Assay [17] can be described thus: Validation screen for small molecules that induce DNA re-replication in SW480 colon adenocarcinoma cells (AID 504364). Also: 0% is about no effect. In a few lines:
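Image-based DNA content read-out: Hoechst stain 40 min, total nuclear fluorescence intensity (ex 405 nm, em 500-530 nm) after 48 h compound exposure of 250 SW480 cells/well at 37 C, 5% CO2, versus DMSO vehicle.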

In assay [18] the target is Thioredoxin reductase 1, cytoplasmic (Rattus norvegicus) (UniProt O89049). Kind of assay: qHTS Assay for Substrates of Mammalian Selenoprotein Thioredoxin Reductase 1 (TrxR1) (AID 488772).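 Also: series mostly up to about 57 µM; 0% is about no effect; a drop in NADPH fluorescence below the no-compound background marks a TrxR1 substrate.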 The gist of the method: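 In this dual-purpose format, potential substrates are identified from the first fluorescence read after selenite addition, not from the 8-minute delta. Rat enzyme is preincubated with NADPH and then with compound at ~22 deg C.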

For assay [19], the target named is ATP-dependent 6-phosphofructokinase (Trypanosoma brucei brucei) (UniProt O15648). As to the kind of experiment: qHTS Assay to Find Inhibitors of T. brucei phosphofructokinase: hit validation (AID 492961).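 Also: luminescence reports ADP formed as PFK phosphorylates fructose-6-phosphate with ATP; series mostly up to about 51 µM; % is scaled to controls: 0 for no effect and ±100 for the full control effect.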 The gist of the method:
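Reaction: 0.1 M triethanolamine pH 8.0, 5 mM MgCl2, F6P 0.5 mM, ATP 0.1 mM, PFK 1.25 nM, 45 min RT. Read-out: ADP-Glo luminescence. Analysis: concentration-response fits, classed by r2 and efficacy.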

Methanococcus maripaludis chaperonin (MmCpn), sequence (Q6LX38 1-543): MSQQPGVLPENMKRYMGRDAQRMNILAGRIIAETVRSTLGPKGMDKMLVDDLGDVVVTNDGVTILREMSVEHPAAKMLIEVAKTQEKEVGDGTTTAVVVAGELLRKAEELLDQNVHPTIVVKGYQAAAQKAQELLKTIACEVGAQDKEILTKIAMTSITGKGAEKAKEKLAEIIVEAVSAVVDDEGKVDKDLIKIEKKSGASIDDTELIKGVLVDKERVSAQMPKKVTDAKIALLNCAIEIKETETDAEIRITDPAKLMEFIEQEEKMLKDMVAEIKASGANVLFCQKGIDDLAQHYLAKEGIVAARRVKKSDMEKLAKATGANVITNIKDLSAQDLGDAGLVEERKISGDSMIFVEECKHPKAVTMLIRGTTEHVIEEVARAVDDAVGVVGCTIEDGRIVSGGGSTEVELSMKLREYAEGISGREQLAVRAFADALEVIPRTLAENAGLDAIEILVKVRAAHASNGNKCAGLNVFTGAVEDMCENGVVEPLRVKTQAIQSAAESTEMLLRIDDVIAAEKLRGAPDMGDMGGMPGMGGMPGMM
M-phase phosphoprotein 8 (Homo sapiens), sequence (Q99549 whole entry, looked up): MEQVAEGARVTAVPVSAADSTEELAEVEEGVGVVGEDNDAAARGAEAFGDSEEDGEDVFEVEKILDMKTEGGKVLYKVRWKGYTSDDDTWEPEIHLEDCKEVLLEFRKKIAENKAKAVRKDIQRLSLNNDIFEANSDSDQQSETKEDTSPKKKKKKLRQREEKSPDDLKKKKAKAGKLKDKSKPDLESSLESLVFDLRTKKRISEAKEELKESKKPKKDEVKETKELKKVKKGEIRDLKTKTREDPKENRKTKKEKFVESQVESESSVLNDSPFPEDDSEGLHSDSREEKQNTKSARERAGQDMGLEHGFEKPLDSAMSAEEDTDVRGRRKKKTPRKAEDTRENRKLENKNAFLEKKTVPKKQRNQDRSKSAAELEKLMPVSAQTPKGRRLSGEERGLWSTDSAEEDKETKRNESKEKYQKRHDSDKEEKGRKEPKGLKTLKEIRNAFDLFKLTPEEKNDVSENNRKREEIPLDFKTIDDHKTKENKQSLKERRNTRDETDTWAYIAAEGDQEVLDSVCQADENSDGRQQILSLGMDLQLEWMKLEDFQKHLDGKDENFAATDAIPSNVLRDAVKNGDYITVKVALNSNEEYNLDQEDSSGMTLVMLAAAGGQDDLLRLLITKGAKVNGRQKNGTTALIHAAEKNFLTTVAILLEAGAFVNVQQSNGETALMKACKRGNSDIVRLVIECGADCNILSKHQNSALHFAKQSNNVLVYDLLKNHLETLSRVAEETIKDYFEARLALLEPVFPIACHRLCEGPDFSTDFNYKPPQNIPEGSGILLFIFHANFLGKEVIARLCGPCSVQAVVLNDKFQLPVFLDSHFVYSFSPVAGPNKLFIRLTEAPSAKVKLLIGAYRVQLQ
Transient receptor potential cation channel subfamily V member 1 (Homo sapiens), sequence (Q8NER1 whole entry, looked up): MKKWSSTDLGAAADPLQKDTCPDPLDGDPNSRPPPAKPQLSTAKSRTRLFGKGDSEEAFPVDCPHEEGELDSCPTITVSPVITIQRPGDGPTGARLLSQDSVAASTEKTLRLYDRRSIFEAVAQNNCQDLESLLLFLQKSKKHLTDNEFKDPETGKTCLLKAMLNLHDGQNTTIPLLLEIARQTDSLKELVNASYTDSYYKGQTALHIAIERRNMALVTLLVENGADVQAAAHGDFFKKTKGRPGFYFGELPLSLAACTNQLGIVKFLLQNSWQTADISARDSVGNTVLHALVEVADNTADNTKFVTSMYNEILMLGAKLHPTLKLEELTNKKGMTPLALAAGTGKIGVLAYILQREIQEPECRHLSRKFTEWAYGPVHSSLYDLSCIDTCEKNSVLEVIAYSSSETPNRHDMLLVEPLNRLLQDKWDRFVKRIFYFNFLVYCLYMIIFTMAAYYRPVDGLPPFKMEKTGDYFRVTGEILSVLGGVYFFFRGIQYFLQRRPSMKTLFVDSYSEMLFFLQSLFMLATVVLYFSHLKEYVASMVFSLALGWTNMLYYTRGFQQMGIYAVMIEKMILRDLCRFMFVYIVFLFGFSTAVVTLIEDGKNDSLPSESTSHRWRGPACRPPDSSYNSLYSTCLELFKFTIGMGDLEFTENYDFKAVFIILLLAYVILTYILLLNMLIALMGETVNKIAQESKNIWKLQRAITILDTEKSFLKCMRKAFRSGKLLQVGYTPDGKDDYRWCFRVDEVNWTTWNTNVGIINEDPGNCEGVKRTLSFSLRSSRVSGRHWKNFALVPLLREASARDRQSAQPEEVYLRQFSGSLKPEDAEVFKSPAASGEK
D(1A) dopamine receptor (Homo sapiens), sequence (P21728 whole entry, looked up): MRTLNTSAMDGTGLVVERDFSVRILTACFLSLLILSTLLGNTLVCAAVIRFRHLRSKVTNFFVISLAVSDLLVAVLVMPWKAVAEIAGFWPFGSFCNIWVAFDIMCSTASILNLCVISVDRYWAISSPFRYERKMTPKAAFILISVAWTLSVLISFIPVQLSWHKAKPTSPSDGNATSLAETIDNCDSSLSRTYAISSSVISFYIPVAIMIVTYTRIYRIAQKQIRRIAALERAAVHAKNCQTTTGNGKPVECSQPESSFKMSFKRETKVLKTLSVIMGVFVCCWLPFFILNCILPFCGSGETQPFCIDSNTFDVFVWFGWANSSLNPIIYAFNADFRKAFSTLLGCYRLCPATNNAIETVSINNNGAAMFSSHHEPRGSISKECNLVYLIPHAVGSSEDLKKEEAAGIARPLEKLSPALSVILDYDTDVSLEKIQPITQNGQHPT
Thioredoxin reductase 1, cytoplasmic (Rattus norvegicus), sequence (O89049 whole entry, looked up): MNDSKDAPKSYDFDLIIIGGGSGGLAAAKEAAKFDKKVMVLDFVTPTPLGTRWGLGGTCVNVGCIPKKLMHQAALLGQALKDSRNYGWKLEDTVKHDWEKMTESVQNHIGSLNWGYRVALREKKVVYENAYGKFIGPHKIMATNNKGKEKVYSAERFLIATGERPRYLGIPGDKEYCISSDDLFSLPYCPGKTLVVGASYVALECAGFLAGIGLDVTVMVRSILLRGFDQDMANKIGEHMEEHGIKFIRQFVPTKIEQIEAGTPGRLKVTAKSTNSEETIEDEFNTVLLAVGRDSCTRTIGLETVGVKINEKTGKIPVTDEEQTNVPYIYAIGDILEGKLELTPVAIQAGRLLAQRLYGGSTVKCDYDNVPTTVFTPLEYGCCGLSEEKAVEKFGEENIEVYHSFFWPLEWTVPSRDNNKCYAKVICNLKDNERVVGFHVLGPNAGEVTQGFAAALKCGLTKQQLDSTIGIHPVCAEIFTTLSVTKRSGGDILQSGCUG
ATPase family AAA domain-containing protein 5 (Homo sapiens), sequence (Q96QE3 whole entry, looked up, the tested form may be a part): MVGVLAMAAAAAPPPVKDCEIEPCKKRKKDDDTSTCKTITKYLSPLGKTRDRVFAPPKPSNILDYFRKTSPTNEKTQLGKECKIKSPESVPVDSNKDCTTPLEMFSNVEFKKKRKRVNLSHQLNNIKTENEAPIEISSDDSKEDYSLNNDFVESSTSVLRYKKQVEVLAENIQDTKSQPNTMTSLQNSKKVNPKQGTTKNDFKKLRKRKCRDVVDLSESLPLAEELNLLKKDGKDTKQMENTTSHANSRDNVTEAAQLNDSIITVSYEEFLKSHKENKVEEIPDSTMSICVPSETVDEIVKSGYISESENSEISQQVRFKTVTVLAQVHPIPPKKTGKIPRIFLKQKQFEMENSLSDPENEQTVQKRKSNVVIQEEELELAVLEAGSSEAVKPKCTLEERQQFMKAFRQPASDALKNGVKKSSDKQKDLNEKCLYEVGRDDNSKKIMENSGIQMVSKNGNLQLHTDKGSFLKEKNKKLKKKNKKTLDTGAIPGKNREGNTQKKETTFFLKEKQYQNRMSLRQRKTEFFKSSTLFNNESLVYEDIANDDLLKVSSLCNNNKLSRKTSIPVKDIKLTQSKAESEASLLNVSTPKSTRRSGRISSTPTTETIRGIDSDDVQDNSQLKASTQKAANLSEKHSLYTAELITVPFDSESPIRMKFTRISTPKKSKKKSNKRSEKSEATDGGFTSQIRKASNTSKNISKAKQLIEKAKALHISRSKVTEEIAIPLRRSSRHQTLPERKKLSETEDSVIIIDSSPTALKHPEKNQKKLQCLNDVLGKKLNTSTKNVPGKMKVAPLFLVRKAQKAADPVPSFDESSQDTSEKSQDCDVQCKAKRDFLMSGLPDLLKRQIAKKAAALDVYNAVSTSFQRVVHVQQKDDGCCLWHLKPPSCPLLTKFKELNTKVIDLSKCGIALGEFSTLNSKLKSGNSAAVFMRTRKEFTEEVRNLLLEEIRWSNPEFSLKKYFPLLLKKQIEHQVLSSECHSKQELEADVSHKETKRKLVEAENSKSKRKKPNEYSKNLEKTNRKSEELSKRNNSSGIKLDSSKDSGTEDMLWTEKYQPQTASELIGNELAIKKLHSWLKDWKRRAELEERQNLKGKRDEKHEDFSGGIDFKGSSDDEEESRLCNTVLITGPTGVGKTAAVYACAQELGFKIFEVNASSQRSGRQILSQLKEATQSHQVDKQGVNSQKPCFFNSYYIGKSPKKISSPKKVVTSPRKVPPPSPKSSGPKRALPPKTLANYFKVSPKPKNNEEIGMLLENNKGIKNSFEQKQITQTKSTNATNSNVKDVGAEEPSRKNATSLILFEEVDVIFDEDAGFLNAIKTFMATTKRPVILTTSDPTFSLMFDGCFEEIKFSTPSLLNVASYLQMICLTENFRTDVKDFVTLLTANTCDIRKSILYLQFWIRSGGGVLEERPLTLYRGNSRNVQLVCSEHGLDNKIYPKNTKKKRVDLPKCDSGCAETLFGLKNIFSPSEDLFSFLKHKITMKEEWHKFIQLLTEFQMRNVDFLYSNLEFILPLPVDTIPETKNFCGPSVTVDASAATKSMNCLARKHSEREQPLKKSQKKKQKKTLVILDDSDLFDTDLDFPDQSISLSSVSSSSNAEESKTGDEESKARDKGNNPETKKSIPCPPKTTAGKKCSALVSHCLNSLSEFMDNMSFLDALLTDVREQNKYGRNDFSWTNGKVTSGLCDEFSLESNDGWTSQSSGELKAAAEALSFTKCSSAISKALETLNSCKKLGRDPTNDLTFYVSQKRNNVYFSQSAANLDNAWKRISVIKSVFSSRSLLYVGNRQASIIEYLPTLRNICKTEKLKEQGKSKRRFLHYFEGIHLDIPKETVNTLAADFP

For `C[N+](C)(CCCCCC[N+](C)(C)CCCN1C(=O)c2cccc3cccc(c23)C1=O)CCCN1C(=O)c2cccc3cccc(c23)C1=O`, the Potency result in assay [1], in assay [3], in assay [4], in assay [8], in [9] and in assay [10] was “inactive” throughout. Further, the Potency entry in assay [11], in [12], in assay [14], in assay [16] and in assay [17] was “inactive” in each case. Moreover, the Potency in [2] was 2.99 µM (active). Moreover, the compound was classed as inactive in assay [5], in assay [6], in assay [7] and in assay [15]. Moreover, the activation in [13] was -0.188% (inactive). In assay [14], the viability change is -2.29%.
With `C=C[C@@H]1CN2CC[C@@H]1C[C@H]2[C@H](O)c1ccnc2ccc(OC)cc12`, the Potency entry in [18], in assay [4], in [8], in assay [9], in assay [10] and in assay [11] was “inactive” each time. In addition, the Potency result in [12], in assay [14] and in assay [17] was “inactive” throughout. Moreover, the compound was classed as inactive in assay [5] and in assay [15]. Moreover, the viability change in assay [14] was -4.66%.
For the compound `O=C(O)CC1CCCc2ccccc2C1O` (stereo not drawn), the Potency result in assay [1], in assay [2], in assay [3], in assay [8], in assay [9] and in [10] was “inactive” throughout. Moreover, the Potency entry in assay [11], in assay [12], in assay [14] and in assay [17] was “inactive” in each case. In addition, the compound was called inactive in [5], in assay [6], in assay [7] and in assay [15]. Also, in [13], the activation is 0.625% (inactive). In addition, in assay [14], the viability change was found to be 2.15%.
Regarding `C[C@@H](NC(=O)/C(C#N)=C/c1ccc(O)c(O)c1)c1ccccc1`, the Potency result in [1], in [2], in assay [8], in assay [10], in assay [11] and in [12] was “inactive” each time. For the same compound, the Potency result in [16] and in [17] was “inactive” throughout. For the same compound, the values for the Potency in assay [3] and in assay [4] were 10 µM (active) and 8.91 µM (active), respectively. Further, the compound was classed as inactive in [5], in assay [6], in [7] and in assay [15]. Also, the activation in assay [13] is 0.938% (inactive).
`S=C(S)OC1CC2CC1C1CCCC21` (stereo not drawn): the Potency entry in assay [1], in assay [2], in [3], in [8], in [9] and in assay [10] was “inactive” throughout. In addition, the Potency result in assay [11], in assay [16] and in assay [17] was “inactive” each time. The Potency in assay [4] is 39.8 µM (active). For the same compound, the call in assay [5], in assay [6] and in [7] was inactive. Also, in assay [13], the activation is 0.125% (inactive).
With `CCC1C(=O)OCC1Cc1cncn1C` (stereo not drawn), the Potency entry in assay [18], in assay [4], in assay [8], in [10], in [11] and in [12] was “inactive” in each case. In [14], the Potency result was “inactive”. Further, the compound was called inactive in assay [5], in assay [19] and in assay [15]. Further, in assay [14], the viability change is 6.63% and 6.13%.
As for `COc1cc2c(CCNC(C)=O)c[nH]c2cc1Cl`, the Potency entry in [18], in assay [3], in assay [4], in assay [8], in [9] and in assay [10] was “inactive” each time. Further, the Potency result in assay [11], in [12], in assay [14], in assay [16] and in assay [17] was “inactive” each time. Also, the outcome in assay [5], in [6], in assay [7] and in [15] was inactive. Moreover, the activation in assay [13] is 0.375% (inactive). For the same compound, the viability change in assay [14] was determined as 2.33%.
